Screening data: PubChem, National Center for Advancing Translational Sciences (NCATS)
Shown are actives, neighbours in structure and some others; about 2.8% of the full set was active somewhere.
KDM5B inhibitor – Primary screen for KDM5B Histone Demethylases FDH-coupled qHTS; Lysine-specific demethylase 5B (Homo sapiens), Q9UGL1; Potency, µM (series often up to 57.7 µM), usual class: inhibitors; 220,000 tested, 2.6% active; KDM5B demethylase, FDH-coupled NADH fluorescence (FDH is formaldehyde dehydrogenase); further: nearly all actives have a fitted effect of over 70% in size
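Inhibition is measured as reduced NADH fluorescence generation from FDH coupling to formaldehyde release. Truncated KDM5BΔAP at 200 nM final acts on H3K4me3 peptide (12.5 µM in substrate mix) in pH 7.5 HEPES buffer with Tween-20, 30 min, room temperature.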
IP6K1 inhibitor – Primary qHTS assay for small molecule inhibitors of Inositol hexaphosphate kinase 1 (IP6K1) | Inositol hexakisphosphate kinase 1 (Homo sapiens), Q92551 | 140,000 tested, 0.81% active | AID 1645851, 2021 | activity change, % (series mostly up to about 58 µM) | IP6K1 kinase, ADP-Glo luminescence, 2 h; stronger effect = lower value; in the data active means activity change below about -25%
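ADP-Glo luminescence measures ADP made by human IP6K1 during a 2 h RT reaction with ATP/IP6 (mix at 1.3 mM/130 uM); top library doses 57.5 and 19.1 uM final.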
Each line names hits and unclear results; the compound was inactive in the other large screens.

COc1ccc([C@@H]2CN(C(=O)C(=O)c3ccco3)[C@@H]3C4CCN(CC4)[C@@H]32)cc1	none
CCOC(=O)[C@H]1CN(C(=O)c2ccc(F)cc2)[C@]2(C)C(=O)N(CC3CC3)c3ccccc3[C@H]12	none (no result: KDM5B inhibitor)
CN1CCC(N2C[C@@H]3C[C@H](C2)c2ccc(-c4ccc(OC(F)(F)F)cc4)c(=O)n2C3)CC1	KDM5B inhibitor inconclusive
FC(F)(F)CN1C2CCC1CN(c1cncc(Cl)c1)C2	none
O=C(Nc1ccccc1)N1C[C@@H]2C[C@H](C1)c1ccc(C3CCCCC3)c(=O)n1C2	KDM5B inhibitor inconclusive
O=C1CC2CCN(Cc3ccccn3)CC2CCN1 (configuration not stated)	none
Cc1nc(-c2cccs2)cc([C@H]2CN3CC[C@H]2C[C@@H]3CO)n1	KDM5B inhibitor 35.5µM
Cc1nc(-c2ccco2)cc([C@H]2CN3CC[C@H]2C[C@@H]3CNC(=O)C2CCC2)n1	KDM5B inhibitor inconclusive
CN1C(=O)CO[C@H]2CN(Cc3ncc[nH]3)C[C@H]21	KDM5B inhibitor 35.5µM
CC(=O)Nc1ccc(S(=O)(=O)NC[C@H]2C[C@@H]3CCN2C[C@@H]3c2cc(-c3ccc(N(C)C)cc3)nc(C)n2)cc1	KDM5B inhibitor 20µM
Cc1ccsc1C(=O)N1[C@H]2CC[C@@H]1c1cnc(-c3ccccc3)nc1C2	none (no result: KDM5B inhibitor)
CN1C(=O)CO[C@H]2CN(C3CCOCC3)C[C@H]21	none
Cc1ncc2c(n1)C[C@@H]1CC[C@H]2N1C(=O)c1ccoc1	none
Cc1ccc(Cn2nc(C)c(C(=O)NCc3cc(Cl)c4c(c3)OCCCO4)c2Cl)cc1	none (no result: IP6K1 inhibitor)
CCNC(=O)NC[C@H]1C[C@@H]2CCN1C[C@@H]2c1cc(-c2ccc(OC)c(OC)c2)nc(C)n1	KDM5B inhibitor 17.8µM
Cc1ccc2c(n1)N(C)[C@H](CO)CCN(Cc1ccco1)C2	KDM5B inhibitor inconclusive
CCNC(=O)NC[C@H]1C[C@@H]2CCN1C[C@@H]2c1cc(-c2ccccc2)nn1C	none
Cc1nc(-c2ccco2)cc([C@H]2CN3CC[C@H]2C[C@@H]3CNC(=O)NC2CCCCC2)n1	KDM5B inhibitor 32µM
O=C1CO[C@H]2CN(Cc3ccco3)C[C@H]2N1Cc1cccnc1	none
Cc1nc(-c2ccc(N(C)C)cc2)cc([C@H]2CN3CC[C@H]2C[C@@H]3COC(=O)NC(C)C)n1	KDM5B inhibitor 28.2µM
COc1cc2c(cc1OCC1CC1)NC(=O)C21CCN(c2nccc(C(F)(F)F)n2)CC1	KDM5B inhibitor 22µM
COc1cc2c(cc1CCc1ccccc1)N(C(=O)Cc1ccc3c(c1)OCO3)CC21CCN(C(C)=O)CC1	none
Cc1ccccc1-c1ccc2n(c1=O)C[C@H]1C[C@@H]2CN(C(=O)Nc2ccc(Cl)cc2)C1	KDM5B inhibitor 31.6µM
O=C(Cc1cccc(Cl)c1)N1[C@H]2CC[C@@H]1c1cnc(-c3ccccc3)nc1C2	none
CCOC(=O)[C@H]1CN(C(=O)c2ccc(SC)cc2)[C@]2(C)C(=O)N(CC3CC3)c3ccccc3[C@H]12	none (no result: KDM5B inhibitor)
C[C@]12CCC(=O)C=C1CC[C@@H]1[C@H]3CC[C@](C)(O)[C@@]3(C)CC[C@@H]12	none (no result: KDM5B inhibitor)
FC(F)(F)CN1C2CCC1CN(c1cnc3ccccc3c1)C2	KDM5B inhibitor 100µM
Cc1nc(-c2cccs2)cc([C@H]2CN3CC[C@H]2C[C@@H]3CNC(=O)c2ccc(C(F)(F)F)cc2)n1	none
COc1ccc(-c2ccc3n(c2=O)C[C@H]2C[C@@H]3CN(S(C)(=O)=O)C2)cc1	KDM5B inhibitor 40µM
CCOC(=O)[C@H]1CN([S+](C)(=O)[O-])[C@]2(C)C(=O)Nc3ccccc3[C@H]12	none (no result: KDM5B inhibitor)
COCc1cn(C[C@H]2CC3CCN2C[C@@H]3C(=O)Nc2ccccc2)nn1 (some centres not stated)	none
N#Cc1cccc(-c2ccc(=O)n3c2[C@@H]2C[C@@H](CN(C(=O)NC4CCCCC4)C2)C3)c1	KDM5B inhibitor inconclusive
C=CCN1C[C@@H]2CN(S(=O)(=O)c3cccnc3)C[C@]2(C(=O)O)C1	KDM5B inhibitor inconclusive
CC(Oc1ccccc1)C(=O)NN (configuration not stated)	none (no result: IP6K1 inhibitor)
Cc1nc(-c2ccc(C(F)(F)F)cc2)cc([C@H]2CN3CC[C@H]2C[C@@H]3CNC(=O)CCCC(=O)O)n1	none
COc1cc2c(cc1CCc1ccccc1)N([S+](=O)([O-])c1ccc3c(c1)CCO3)CC21CCN(C(C)=O)CC1	KDM5B inhibitor 28µM
OCC1CN(c2ncccn2)CC12CCNCC2 (configuration not stated)	KDM5B inhibitor 32µM
CCOC(=O)[C@H]1CN(C(=O)OCc2ccccc2)[C@]2(C)C(=O)Nc3ccccc3[C@H]12	none (no result: KDM5B inhibitor)
COc1ccc(-c2cc([C@H]3CN4CC[C@H]3C[C@@H]4CNC(=O)c3cccs3)nc(C)n2)cc1OC	KDM5B inhibitor 28.2µM
COc1cc2c(cc1OCc1ccccc1)NC(=O)C21CCN(c2ncc(F)cn2)CC1	KDM5B inhibitor 32µM
CN1CCN(C(=O)Cc2c[nH]c3ncc(-c4ccccc4F)cc23)CC1	KDM5B inhibitor 35µM
CC(=O)Nc1ccc2n(c1=O)C[C@H]1C[C@@H]2CN(C(=O)c2ccccn2)C1	KDM5B inhibitor inconclusive
COc1ccc(-c2cc([C@H]3CN4CC[C@H]3C[C@@H]4CNC(=O)CSCC(=O)O)nc(C)n2)cc1OC	KDM5B inhibitor 31.6µM
CS(=O)(=O)NC[C@H]1C[C@@H]2CCN1C[C@@H]2CN1C[C@@H]2C[C@H](C1)c1cccc(=O)n1C2	none
CC(=O)N1CCC2(C1)N=C(c1cccnc1)C(=O)N2 (configuration not stated)	KDM5B inhibitor 35.5µM
COc1cccn(CC(=O)N2CCN(C)C3(CCNCC3)C2)c1=O	KDM5B inhibitor 13µM
COc1ccc(-c2cc([C@H]3CN4CC[C@H]3C[C@@H]4CN)nc(C)n2)cc1OC	KDM5B inhibitor 39.8µM
Cc1nc(-c2ccco2)cc([C@H]2CN3CC[C@H]2C[C@@H]3CNC(=O)Nc2ccccc2)n1	KDM5B inhibitor inconclusive
CCC1CCCCN1C(=O)CCl (configuration not stated)	none (no result: IP6K1 inhibitor)
COc1cc2c(cc1OCC1CC1)NC(=O)C21CCN(c2ncc(F)cn2)CC1	none
C#CCN(C)C[C@H]1CN2CC[C@H]1C[C@@H]2CNS(=O)(=O)c1ccc(C)cc1	none
Cc1nc(-c2cccs2)cc([C@H]2CN3CC[C@H]2C[C@@H]3CNC(=O)C(C)(C)C)n1	KDM5B inhibitor inconclusive
c1cncc(C2=NOC3(CCN(C4CCCCC4)CC3)C2)c1	none
O=C(Nc1ccccc1)Nc1ccc2n(c1=O)C[C@H]1C[C@@H]2CN(C(=O)c2ccccc2)C1	KDM5B inhibitor inconclusive
Cc1ccc(C(=O)NC[C@H]2C[C@@H]3CCN2C[C@@H]3c2cc(-c3ccccc3Br)nc(C)n2)cc1	none
Nc1ncccc1CN1C[C@H](c2ccc3c(c2)OCO3)[C@@H]2[C@H]1C1CCN2CC1	KDM5B inhibitor inconclusive
COc1cc2c(cc1Oc1ccccc1)NC(=O)C21CCN(c2cnccn2)CC1	KDM5B inhibitor 32µM
O=C(Cc1cccc(Cl)c1)N1CCCN(CCn2nc3n(c2=O)CCCC3)CC1	none (no result: KDM5B inhibitor)
OC[C@@H]1[C@@H](c2ccccc2)CN2CCN(Cc3ccccc3)C[C@H]12	none (no result: KDM5B inhibitor)
Cc1nc(-c2ccccc2Br)cc([C@H]2CN3CC[C@H]2C[C@@H]3CNC(=O)c2ccc(N(C)C)cc2)n1	none
Cc1nc(-c2ccccc2)cc([C@H]2CN3CC[C@H]2C[C@@H]3CNC(=O)NC(C)C)n1	KDM5B inhibitor inconclusive
COC1CCN(CC2CCCCCN2C(=O)Cc2cccc(F)c2)CC1 (configuration not stated)	none (no result: KDM5B inhibitor)
